Experiment [1] in a line: qHTS assay to identify small molecule agonists of the hypoxia (HIF-1) signaling pathway - cell viability counter screen (AID 1224844; calls by dose curve; also: % is scaled to controls: 0 for no effect and ±100 for the full control effect; nearly all actives have a fitted effect of over 50% in size). The essentials:
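HRE-bla ME-180 cells in medium with 0.5% dialyzed FBS were preincubated 5 hrs at 37C, exposed to compounds for 17 hrs, then viability was read as CellTiter-Glo luminescence after 30 min at room temperature, in the reporter wells.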
Background: In qHTS, concentration-response curves come from the screen itself.

Experiment [2] in a line: qHTS assay to identify small molecule agonists of H2AX (AID 1224845; active = well fitted activation curve with a large enough effect in the signal ratio in the repeat runs, not every such curve was filed as active; the % refers to the signal ratio; also: % is scaled to controls: 0 for no effect and ±100 for the full control effect). The essentials: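 Phospho-H2AX Ser139 measured by HTRF (ex 320 nm; em 665 and 620 nm) after 24 hr antibody incubation. Compounds, 15 concentrations, 0.76% DMSO, were applied to CHO-K1 cells for 3hr at 37C before lysis.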
Experiment [3] in a line: qHTS assay to identify small molecule agonists of the hypoxia (HIF-1) signaling pathway (AID 1224846; active = well fitted activation curve with a large enough effect in the signal ratio in the repeat runs, not every such curve was filed as active; the % refers to the signal ratio; also: % is scaled to controls: 0 for no effect and ±100 for the full control effect). The essentials:
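HRE-bla ME-180 cells (beta-lactamase reporter under hypoxia response element) were plated at 2,000 cells/well in medium with 0.5% dialyzed FBS, rested 5 hrs, then given compounds in DMSO for 17 hrs at 37C, 5% CO2. Reporter induction was read with CCF4-AM FRET substrate.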

Experiment [4] can be described thus: qHTS RealTime-Glo MT Cell Viability Assay in HepG2 cells - 24 hour (AID 1224867). Also: % is scaled to controls: 0 for no effect and ±100 for the full control effect; nearly all actives have a fitted effect of over 50% in size. The essentials:
(§1)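 Cell number in HepG2 cultures estimated from NanoLuc luminescence generated by metabolic reduction of a prosubstrate by living cells. The homogeneous, nonlytic format allowed repeated reads at 0, 8, 16, 24, 32 and 40 h of compound exposure.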

Experiment [5] is described as follows: qHTS RealTime-Glo MT Cell Viability Assay in HEK293 cells - 32 hour (AID 1224868). Also: nearly all actives have a fitted effect of over 50% in size. Also: potency is read from the fitted curve at half-maximal effect. The procedure, abridged: (§2)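 Homogeneous bioluminescent viability format in HEK293 cells (600 cells/well). Following 5 h at 37 C/5% CO2, 23 nL compound was pintooled; the signal was measured repeatedly during 40 h incubation.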
Experiment [6] in a line: A CellTox Green Cytotoxicity Assay to monitor cytotoxicity in HEK293 cells - 0 hour (AID 1224869). Also: % is scaled to controls: 0 for no effect and ±100 for the full control effect; nearly all actives have a fitted effect of over 50% in size. The procedure, abridged:
(§3)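 HEK293 cells premixed with CellTox Green dye were seeded at 600 cells/well and left 5 h at 37 C/5% CO2 before pin transfer of 23 nL compound in DMSO. Fluorescence from dye bound to dead-cell DNA was read during 40 h treatment.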

The nature of experiment [7]: qHTS RealTime-Glo MT Cell Viability Assay in HepG2 cells - 40 hour (AID 1224870). The procedure, abridged: (§4)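 Real-time viability: cells seeded at 600 per well together with NanoLuc and cell-permeant prosubstrate, compounds added after 5 h incubation. Luminescence tracked at 0, 8, 16, 24, 32 and 40 h of exposure.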
A short description of experiment [8]: A CellTox Green Cytotoxicity Assay to monitor cytotoxicity in HEK293 cells - 40 hour (AID 1224871). Also: % is scaled to controls: 0 for no effect and ±100 for the full control effect; nearly all actives have a fitted effect of over 45% in size. The procedure, abridged: as §3
Experiment [9] in a line: qHTS RealTime-Glo MT Cell Viability Assay in HEK293 cells - 16 hour (AID 1224872). The procedure, abridged:
as §2

The nature of experiment [10]: qHTS RealTime-Glo MT Cell Viability Assay in HepG2 cells - 8 hour (AID 1224873). Also: % is scaled to controls: 0 for no effect and ±100 for the full control effect; nearly all actives have a fitted effect of over 55% in size. The procedure, abridged:
as §4

Experiment [11] can be described thus: A CellTox Green Cytotoxicity Assay to monitor cytotoxicity in HEK293 cells - 24 hour (AID 1224875). Also: % is scaled to controls: 0 for no effect and ±100 for the full control effect; nearly all actives have a fitted effect of over 45% in size. The procedure, abridged: as §3
The nature of experiment [12]: A CellTox Green Cytotoxicity Assay to monitor cytotoxicity in HepG2 cells - 16 hour (AID 1224876). Also: % is scaled to controls: 0 for no effect and ±100 for the full control effect; nearly all actives have a fitted effect of over 45% in size. The procedure, abridged: (§5)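 HepG2 cells were seeded together with the CellTox Green dye at 600 cells/well, left 5 h at 37 C/5% CO2, then given compounds in DMSO. Fluorescence from dye bound to dead-cell DNA was read repeatedly over 40 h of treatment at 37 C.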
Experiment [13] can be described thus: qHTS RealTime-Glo MT Cell Viability Assay in HepG2 cells - 32 hour (AID 1224877). Also: % is scaled to controls: 0 for no effect and ±100 for the full control effect; nearly all actives have a fitted effect of over 55% in size. The procedure, abridged: as §1
Experiment [14] is described as follows: A CellTox Green Cytotoxicity Assay to monitor cytotoxicity in HepG2 cells - 24 hour (AID 1224878). Also: % is scaled to controls: 0 for no effect and ±100 for the full control effect; nearly all actives have a fitted effect of over 45% in size. The procedure, abridged:
as §5

The nature of experiment [15]: A CellTox Green Cytotoxicity Assay to monitor cytotoxicity in HepG2 cells - 40 hour (AID 1224879). Also: % is scaled to controls: 0 for no effect and ±100 for the full control effect; nearly all actives have a fitted effect of over 40% in size. The procedure, abridged: as §5
A short description of experiment [16]: qHTS RealTime-Glo MT Cell Viability Assay in HEK293 cells - 0 hour (AID 1224880). The essentials: (§6)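 HEK293 cells mixed with RealTime-Glo reagents (NanoLuc plus cell-permeant prosubstrate) at 600 cells/well, preincubated 5 h at 37 C/5% CO2, then given 23 nL compound in DMSO. Nonlytic luminescence from viable cells was read at 0, 8, 16, 24, 32 and 40 h.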
Experiment [17] is described as follows: qHTS RealTime-Glo MT Cell Viability Assay in HEK293 cells - 40 hour (AID 1224874). The note with it: RealTime-Glo luminescence; max response: hits give low values. The essentials:
as §6

The nature of experiment [18]: qHTS assay to identify small molecule antagonists of the estrogen related receptor (ERR) signaling pathway from Tox21 library (AID 1224848). The essentials: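 Reading was by luminescence 30 min after ONE-Glo addition. Before that, ERR cells at 2,000 per well had rested 6 h at 37 C/5% CO2 and then received pin-tooled compounds in DMSO for 18 h at 37 C.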
A short description of experiment [19]: qHTS assay to identify small molecule agonists of the estrogen related receptor (ERR) signaling pathway from Tox21 library (AID 1224849; calls by dose curve; also: % is scaled to controls: 0 for no effect and ±100 for the full control effect; nearly all actives have a fitted effect of over 15% in size). The conditions noted are these: ERR reporter cell line, ONE-Glo luciferase, 18 h; at 92.4 µM (top of the series) unless noted. The procedure, abridged:
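ERR reporter cell line (NTP) seeded, rested 6 h at 37 C/5% CO2, then pinned with Tox21 compounds in DMSO. After 18 h at 37 C, ONE-Glo luciferase luminescence was read following 30 min at room temperature.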

The nature of experiment [20]: qHTS assay to identify small molecule agonists of H2AX - cell viability counter screen (AID 1224847; calls by dose curve; also: top concentration of the series differs between compounds; % is scaled to controls: 0 for no effect and ±100 for the full control effect; nearly all actives have a fitted effect of over 30% in size). The procedure, abridged: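 Viability of CHO-K1 (wild type) cells after 3 hr compound exposure was measured by CellTiter-Glo luminescence.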

Values without a mark were called inactive. Records with an inconclusive call do not appear. Activity calls are given as the source filed them. Unless noted, calls follow the shape of the dose curve; as a rule, active = well fitted curve in the direction sought with a large enough effect in the repeat runs; inconclusive = weak or mixed curves; inactive = no such curve, though single readings can be large; an effect the other way counts as inactive or inconclusive.

For `CCN(CC)C(C)CN1c2ccccc2Sc2ccccc21` (centres undefined), the Potency entry in [1], in [2], in experiment [4], in experiment [5], in experiment [6] and in [7] was “inactive” throughout. Moreover, the Potency entry in experiment [8], in experiment [9], in experiment [10], in [11], in experiment [12] and in [13] was “inactive” in each case. Moreover, the Potency result in [14], in [15] and in experiment [16] was “inactive” throughout. The result in [3] was inactive.
As to `CC(C)(C)c1cc(CCC(=O)OCC(COC(=O)CCc2cc(C(C)(C)C)c(O)c(C(C)(C)C)c2)(COC(=O)CCc2cc(C(C)(C)C)c(O)c(C(C)(C)C)c2)COC(=O)CCc2cc(C(C)(C)C)c(O)c(C(C)(C)C)c2)cc(C(C)(C)C)c1O`, the Potency result in experiment [1], in [2], in [4], in experiment [5], in experiment [6] and in [7] was “inactive” each time. In addition, the Potency entry in [8], in experiment [9], in experiment [10], in experiment [11], in experiment [12] and in experiment [13] was “inactive” throughout. The Potency result in experiment [14], in experiment [15] and in experiment [16] was “inactive” throughout. Also, in experiment [3], the molecule was called inactive. Besides, the max response in [17] is 0.256%.
Consider `CCCCCCCCCC=O`, for which the Potency result in [1], in experiment [2], in experiment [4], in experiment [6], in [7] and in [8] was “inactive” throughout. Besides, the Potency result in [9], in experiment [10], in [11], in experiment [12], in experiment [13] and in experiment [14] was “inactive” in each case. The Potency entry in experiment [15] and in [16] was “inactive” throughout. Further, the result in experiment [3] was inactive. Besides, the max response in experiment [17] is 7.4%.
Turning to `CCOc1ccc2[nH]cc(C(=O)NCc3ccccc3)c(=O)c2n1`, the Potency result in experiment [1], in [2], in [4], in [6], in experiment [7] and in [8] was “inactive” each time. In addition, the Potency result in [11], in experiment [12], in [13], in [14], in experiment [15] and in [16] was “inactive” throughout. Also, the molecule was classed as inactive in experiment [3]. The Potency in experiment [18] is 24.3 µM (active). Further, the activity change, positive = activation in [19] was -48.4%. In addition, the max response in experiment [17] is -23.2%.
With `O=S(=O)(O)c1ccc(O)c2ncccc12`, the Potency result in experiment [1], in experiment [2], in experiment [4], in experiment [5], in [6] and in experiment [7] was “inactive” in each case. The Potency entry in [8], in experiment [9], in [10], in experiment [11], in experiment [12] and in [13] was “inactive” throughout. For the same molecule, the Potency entry in experiment [14] and in experiment [15] was “inactive” each time. Further, the molecule was called inactive in [3]. In addition, the max response in experiment [17] was 27.2%.
For the molecule `CNCC[C@@H](Oc1ccccc1C)c1ccccc1`, the Potency result in [1], in [2], in [20], in experiment [4], in [5] and in [6] was “inactive” throughout. Besides, the Potency entry in experiment [7], in [8], in [9], in [10], in [11] and in experiment [13] was “inactive” each time. For the same molecule, the Potency entry in [14] and in experiment [15] was “inactive” each time. In addition, the activity change, positive = activation in [19] is -15.2% [at 42.5 µM]. Also, the max response in experiment [17] was -5.29%.
With `O=C(Nc1ccccc1)OCC(CN1CCCCC1)OC(=O)Nc1ccccc1` (centres undefined), the Potency entry in experiment [1], in [2], in experiment [4], in [6], in experiment [7] and in experiment [8] was “inactive” each time. In addition, the Potency result in experiment [10], in [11], in [12], in experiment [13] and in [16] was “inactive” each time. Also, the Potency in experiment [5] was 21.3 µM (active).

(Values after PubChem BioAssay (Tox21).)
